Many of the other results were omitted from the sample, so hits are more common in it than they were.
SF1 inhibitor: inhibitors of human SF-1, primary screen, cell-based, CHO-K1, Gal4-SF-1 LBD, luciferase luminescence; CHO-K1 Gal4-SF-1 LBD luciferase reporter; 65,000 compounds, 0.55% hits; inhibition, % at 10 µM; Steroidogenic factor 1 (Homo sapiens), Q13285; AID 525, 2006;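 active = inhibition above the mean inhibition of all tested compounds plus 3 SD, cut at about 48% in these data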;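 note: 0% = SF-1 transfected cells with DMSO and 100% = mock-transfected cells lacking SF-1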
* hit, by the source's call.

SMILES	SF1 inhibitor
Cc1cnc(NC(=O)CN2CCN(c3ccccn3)CC2)s1	61*
Cc1cccn2c(=O)c3cc(C#N)c(=NC(=O)c4ccc5c(c4)OCO5)n(CC(C)C)c3nc12	0
CN(C)c1nc(Oc2ccc(N)cc2)nc(N(C)C)n1	-19
COC(=O)c1ccc(NC(=O)c2ccc3c(c2)OCO3)cc1	-53
COc1ccc(C(=O)/C=C/Nc2cccc(C)n2)cc1OC	-88
c1ccc(-n2nnc3c(N4CCOCC4)ncnc32)cc1	52*
O=C(NCCC1=CCCCC1)NC1CCCCC1	-20
Cc1cccc2[nH]c(-c3ccc(NC(=O)c4ccco4)cc3)nc12	-74
Cc1nc2cc(Cl)c(Cl)cc2nc1C	-64
COc1ccc(N2CCN(C(=O)CN3C(=O)C4CC=CCC4C3=O)CC2)cc1 (stereo not given)	-4
CS(=O)(=O)N1CCN(c2nc(-c3ccc(F)cc3)cs2)CC1	-24
Cc1nc(CNS(=O)(=O)c2ccc3ccccc3c2)cs1	11
COc1ccc(Cl)c(Cn2c(NCc3ccco3)nc3c2c(=O)n(C)c(=O)n3C)c1	49*
O=C(NCc1ccco1)c1cc(-c2cccs2)on1	-28
Cc1ccc(-c2cc(C(=O)N3CCCC3)no2)cc1	51*
CCCCN(CC)C(=O)c1ccc(Cl)c(Cl)c1	-20
Clc1ccc(-n2ncc3c(NCc4cccs4)ncnc32)cc1	-74
CCOc1ccc2[nH]c(=O)c(CN(CCO)C(=O)c3ccc(F)cc3)cc2c1	-10
c1ccc(Cn2c(-c3ccco3)nc3nc4ccccc4nc32)cc1	-82
COc1ccc(CC(=O)Nc2ccc(S(=O)(=O)NCC3CCCO3)cc2)cc1 (stereo not given)	7
Cc1ccc(-c2nsc3c(N4CCC(C(N)=O)CC4)ncnc23)cc1	49*
Nc1nc(-c2ccc3c(c2)OCCO3)cs1	-64
CCC1CCc2c(sc(NC(=O)c3ccoc3C)c2C(N)=O)C1 (stereo not given)	-33
Cc1ccc(N2C(N)=NC(N)=NC23CCCC3)c(C)c1	-13
CCc1ccc(-c2nnn(CCC(=O)OC)n2)cc1	52*
SMILES	SF1 inhibitor
O=C1/C(=C/Nc2ccc3c(c2)OCO3)CCc2ccccc21	74*
CCOC(=O)c1cccc(NC(=O)Cn2cc3c(n2)CCC(C)C3)c1 (stereo not given)	13
COc1cccc(NC(=O)N2CCC(N3CCCCC3)CC2)c1	21
Cc1ccc(-n2ncc3c(=O)n(CC(=O)NCc4ccco4)cnc32)cc1C	-12
O=C(c1ccc(Cn2cc(Br)cn2)o1)n1cccn1	12
CCOC(=O)c1ccc(NS(=O)(=O)c2ccc3[nH]c(=O)[nH]c3c2)cc1	-6
COc1ccccc1OCC(=O)c1[nH]c(C)c(C(C)=O)c1C	50*
CC(=O)c1cccc(NC(=O)N2CCCC2C(=O)Nc2c(C)cccc2C)c1 (stereo not given)	23
O=C1NC(NS(=O)(=O)c2ccccc2)(C(F)(F)F)C(=O)N1Cc1cccnc1 (stereo not given)	10
O=C(CN1CCOCC1)N(c1ccccc1)c1ccc2ccccc2c1	7
COCCn1c(SCCN2CCCCC2)nc2ccccc2c1=O	-7
CCOC(=O)CSC(CC)C(=O)Nc1nnc(C(C)C)s1 (stereo not given)	-18
Cc1nc2ccc3nc(NC(=O)c4ccc(S(=O)(=O)N5CCOCC5)cc4)sc3c2s1	12
O=S1(=O)C=C(Sc2nnc(-c3ccccc3)o2)c2ccccc21	66*
NC(=O)C1CCN(CCC(=O)Nc2cccc(Cl)c2)CC1	0
Cc1ccc(C)c(CN2CCCNC2=O)c1	11
O=C(O)CCC(=O)N1CCN(c2cccc(Cl)c2)CC1	-10
O=C(NCCN1CCCCCC1)C1CCC(CNS(=O)(=O)c2cccc3cccnc23)CC1 (stereo not given)	-3
O=C(Nc1ccc(F)c(F)c1)c1ccc2c(c1)OCO2	-66
CC(=O)Nc1ccc(-c2nc3c(C)cccc3[nH]2)cc1	-99
COC(=O)C(C)n1cnc2c(cnn2-c2ccc(Cl)cc2)c1=O (stereo not given)	-53
COc1ccc(CNC(=O)C2CCCN(S(=O)(=O)c3cnc[nH]3)C2)cc1 (stereo not given)	-5
O=C(Nc1ccc(N2CCOCC2)c(Cl)c1)c1ccc(Br)o1	-67
CCOC(=O)c1cnc(-n2nc(C)cc2C)nc1NCc1ccc2c(c1)OCO2	22
CCN(CC)c1ccc2cc(NC(=O)CCC(=O)O)c(=O)oc2c1	59*
